# USP28 block: inhibitors of human USP28 deubiquitinase. inhibition, % at 25 µM. purified USP28, Ub-rhodamine cleavage fluorescence, 30 min. Ubiquitin carboxyl-terminal hydrolase 28 (Homo sapiens), Q96RU2. hit rate 3% among 47,000
# USP30 inh: inhibitors of human USP30 deubiquitinase; inhibition, % at 25 µM; AID 1645860, 2021; purified USP30, Ub-rhodamine cleavage fluorescence; hit rate 5.3% among 47,000
# USP17 block: inhibitors of human USP17 deubiquitinase | Ubiquitin carboxyl-terminal hydrolase 17-like protein 5 (Homo sapiens), A8MUK1 | purified USP17, Ub-rhodamine cleavage fluorescence, 3 h | inhibition, % at 50 µM | hit rate 6.5% among 47,000
# An asterisk follows results filed as active; i = inactive; . = not tested or not shown. An excerpt weighted towards active compounds, which were near 11% of everything screened. Cut-off read from the data, not from the text of the source: active = inhibition above about 30%; inactive = the rest.
SMILES,USP28 block,USP30 inh,USP17 block
O=C(CNC(=O)c1ccc2nc(-n3cccc3)sc2c1)NCc1cccc(Cl)c1,-29,-70,-51
CC(C)NC(=O)COc1cccc(-c2noc(-c3ccc(F)cc3)n2)c1,6,17,17
O=C(NCc1cccnc1)c1cnn2c(C(F)(F)F)cc(-c3ccccc3)nc12,2,64*,14
Cc1ccccc1-c1noc(-c2ccccc2OCC(=O)NC(C)C)n1,14,49*,62*
CN(CCc1ccccc1)c1nccc(N2CCN(C(=O)c3cccc(C#N)c3)CC2)n1,0,4,-9
CCc1ccccc1NC(=O)N1CCC(c2nc3c(nnn3Cc3ccc(F)cc3)c(=O)[nH]2)CC1,-3,-1,-1
Fc1ccc(CNc2cc(-n3ccnc3)ncn2)c(F)c1,-12,-173,-58
Cc1cc2nc(CSc3n[nH]c(-c4ccccc4)n3)cc(=O)n2o1,3,-20,-6
O=C(Cn1nc(-c2ccccc2)c2cc(Cl)ccc21)Nc1ccc(Br)cc1F,.,.,-1
CCC(CC)C(=O)N1CCC(c2nc3c(nnn3Cc3ccc(C)cc3)c(=O)[nH]2)CC1,13,30,13
Cc1ccc(S(=O)(=O)N2CCCN(c3cc(-c4ccccn4)[nH]n3)CC2)cc1,0,-36,19
Cn1c(=O)cc(OCC(=O)Nc2ccc(F)c(Cl)c2)c2ccccc21,-4,2,5
O=C(COC(=O)c1ccc2[nH]c3c(c2c1)CCCC3)Nc1ccc2c(c1)OCO2,19,42*,66*
Cc1ccc(-c2ncc(C(=O)N(C)C)c(-c3ccncc3)n2)cc1,-11,-27,-13
CC(C)N(Cc1cc(=O)[nH]c2ccccc12)C(=O)c1ccccc1,-7,-10,-3
CC(C)Oc1ccc(C(CC(=O)N2CCCCC2)c2ccc(F)cc2)cc1 (configuration not stated),0,5,16
O=C(Cc1ccc([N+](=O)[O-])cc1)Nc1ccc(N2CCCCC2)cc1,-9,-17,-26
Cc1nc(C)n(CC2CCCCN2Cc2cccc(C(N)=O)c2)n1 (configuration not stated),-11,-7,-10
Cc1sc2ncn3c(=O)n(CC(=O)Nc4ccc(F)cc4)nc3c2c1C,5,14,2
CCN(Cc1ccccc1)S(=O)(=O)c1ccc(C(=O)Nc2ccc3c(c2)OCCO3)cc1,60*,40*,10
O=C(Nc1ccc2n[nH]nc2c1)c1ccc(Cl)c(Cl)c1,17,53*,51*
CC(NCc1ccc2c(c1)OCO2)C(=O)Nc1ccc2ccccc2c1 (configuration not stated),-13,-39,-18
O=C(NCC(c1cccnc1)N1CCc2ccccc21)c1ccc2c(c1)OCO2 (configuration not stated),5,6,.
Cc1ccc(-c2cc3nc(Nc4ccc(C(N)=O)cc4)ccn3n2)cc1,-22,-108,.
COc1ccccc1N1CCN(C(=O)Cn2c(=O)ccn(Cc3ccccc3)c2=O)CC1,7,6,8
SMILES,USP28 block,USP30 inh,USP17 block
COc1ccc(-c2nc(CNC(=O)COc3ccc(C)cc3)cs2)cc1,7,12,57*
N#Cc1ccc(-c2nc(-c3cn(Cc4cccc(F)c4)nn3)no2)cc1,0,-32,36*
CCOC(=O)c1cnn(-c2nc3ccccc3s2)c1N=CN(C)C,69*,97*,70*
COc1ccc(NCc2nnc(SCC(=O)Nc3cccc4ccccc34)n2C)cc1,6,19,20
CCOC(=O)c1noc2ncn(Cc3nc(-c4ccc(C)cc4)oc3C)c(=O)c12,13,35*,31*
Cc1ccc(-c2cc(NC(=O)C(C)C)c(=O)n(CC(=O)Nc3cccc(Cl)c3)n2)cc1,4,5,4
Cc1ccc(Cl)cc1NC(=O)CSc1ncnc2c1oc1ccccc12,5,5,31*
COc1cccc(CNC(=O)CC(c2cccc(F)c2)n2cccc2)c1 (configuration not stated),3,4,-22

# Screening data deposited in PubChem BioAssay by Buhrlage Lab, Dana-Farber Cancer Institute and Novartis Institutes for BioMedical Research (Cambridge, Mass).
